# Assay results taken from PubChem BioAssay (NCATS).
# Results filed as inconclusive are left out. Active and inactive are the calls of the source. Calls come from the whole dose curve; as a rule, active = well fitted cell-killing curve with a large enough effect; inconclusive = small, poorly fitted or top-dose-only effect, or effect the other way; inactive = flat fitted curve, though single readings scatter.
# Tested on: JEG-3
# Assay: Primary qHTS to identify gynecologic anti-cancer compounds using libraries of approved drugs and bioactive compounds (AID 1345084); note: nearly all actives have a fitted effect of over 55% in size
# Conditions: Gynecologic cancer cell panel viability, ATPlite luminescence, 48 h; series mostly up to 57.5 µM; activity change, negative = cytotoxicity: at the top concentration
# How it was run: (§1)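 Five-point cytotoxicity, 48 h drug exposure at 37 C, 5% CO2, on cells seeded 16 h beforehand. ATP content read by ATPlite luminescence.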
# % is set by controls: 0 for no effect and ±100 for the full control effect; potency is the fitted concentration of half-maximal effect.
row,SMILES,"activity change, negative = cytotoxicity"
1,O=C(c1ccccc1)c1ccc2nc(NC(=O)c3csc(C4CCN(c5ncnc6ccsc56)CC4)n3)[nH]c2c1,-30.7% (inactive)
2,CN1CCN(c2ccc(C(=O)Nc3n[nH]c4ccc(Cc5cc(F)cc(F)c5)cc34)c(NC3CCOCC3)c2)CC1,14.1% (inactive)
3,O=C(Nc1ccc(Cl)cc1F)c1ccccc1O,-27.5% (inactive)
4,O=C1N=C(N2CCOCC2)CN1c1ccc(Cl)cc1,9.96% (inactive)
5,CC(C)c1c2cc(-c3ccnc(NC4CCC(NC5CCOCC5)CC4)n3)ccc2nn1C (centres undefined),-13.1% (inactive)
6,CC1=C(C(=O)OCc2ccccc2)C(c2ccc(-c3ccccc3)cc2)NC(=O)N1CCCCCC(=O)O (centres undefined),-1.36% (inactive)
7,CC(C)CCC[C@@H](C)[C@H]1CC[C@H]2[C@@H]3CC(=O)[C@H]4C[C@@H](O)CC[C@]4(C)[C@H]3CC[C@]12C,0.449% (inactive)
8,CN1CCC(Nc2nc(Nc3ccc(Oc4ccccc4)cc3)c3c(=O)[nH]cc(Br)c3n2)CC1,-11.1% (inactive)
9,CCC1C(=O)OC23C=C[C@@H]4C(C(=O)O)=CO[C@H](O[C@@H]12)[C@@H]43 (some centres undefined),-1.99% (inactive)

# Tested on: OV90
# Assay: as above
# Conditions: Gynecologic cancer cell panel viability, ATPlite luminescence, 48 h; series mostly up to 57.5 µM; activity change, negative = cytotoxicity: at the top concentration
# How it was run: as §1
SMILES,"activity change, negative = cytotoxicity",Potency
O=C(O)c1cc2cccc([N+](=O)[O-])c2[nH]1,2.42% (inactive),
CC(C)c1cc(CNc2nc(Nc3cc(C4CC4)[nH]n3)cc(N3CCN(C)CC3)n2)on1,,3.16 µM (active)
COc1ccc(C(=O)Nc2ncc(-c3ccc(C(=O)O)cc3)s2)cc1,,10 µM (active)
CC(C)c1cc(C(=O)N2CC[C@H](NC(=O)C3CC3)C2)n[nH]1,-1.2% (inactive),
CN1c2ccccc2C(=O)N2CCC3c4ccccc4NC3C21 (centres undefined),-23.3% [at 38.5 µM] (inactive),
CC1=C(C(=O)O[C@@H]2O[C@H](COC3OCC(O)C(O)C3O)[C@@H](O)[C@H](O)[C@H]2O)C(C)(C)CCC1 (some centres undefined),-9.33% [at 25.3 µM] (inactive),
Cc1nc(Nc2n[nH]c3c2CN(C(=O)NC(CN(C)C)c2ccccc2)C3(C)C)c2sccc2n1 (centres undefined),,3.16 µM (active)
Cc1onc(C(=O)N2CCN(C(c3ccc(Cl)cc3)c3ccc(Cl)cc3)CC2)c1[N+](=O)[O-],-25.9% (inactive),
Nc1ccc(/C=C/C(=O)NCc2cc3cc(-c4ccc(C(=O)N5CCC(F)(F)CC5)cc4)cc(-c4ccc(F)cc4)c3o2)cn1,,3.55 µM (active)
COc1ncc(Nc2ncc([C@@H](C)N3CCN(S(C)(=O)=O)CC3)cc2-c2nc(C)nc(N)n2)cc1F,0.324% (inactive),
C[C@@H]1O[C@@H](O[C@H]2[C@H](O[C@H]3[C@H](O[C@H]4CC[C@@]5(C)C(CC[C@]6(C)C5CC=C5[C@@H]7CC(C)(C)CC[C@]7(C(=O)O[C@@H]7O[C@H](CO)[C@@H](O[C@@H]8O[C@@H](C)[C@H](O)[C@@H](O)[C@H]8O)[C@H](O)[C@H]7O)CC[C@]56C)C4(C)C)OC[C@H](O)[C@@H]3O)O[C@H](CO)[C@@H](O)[C@@H]2O)[C@H](O)[C@H](O)[C@H]1O (some centres undefined),-0.139% [at 6.55 µM] (inactive),
CC[C@]1(O)CC2CN(CCc3c([nH]c4ccccc34)[C@@](C(=O)OC)(c3cc4c(cc3OC)N(C=O)[C@H]3[C@@](O)(C(=O)OC)[C@H](OC(C)=O)[C@]5(CC)C=CCN6CC[C@]43[C@@H]65)C2)C1 (some centres undefined),,1.78 µM (active)
CC1(CCOC2OC(CO)C(O)C(O)C2O)CCC23OC2(C1)C(O)CC1C(C)(C(=O)O)CCCC13C (centres undefined),1.94% [at 25.3 µM] (inactive),
O=C(c1ccccc1)c1ccc2nc(NC(=O)c3csc(C4CCN(c5ncnc6ccsc56)CC4)n3)[nH]c2c1,,17.8 µM (active)
O=C1N=C(N2CCOCC2)CN1c1ccc(Cl)cc1,1.11% (inactive),
CC1=C(C(=O)OCc2ccccc2)C(c2ccc(-c3ccccc3)cc2)NC(=O)N1CCCCCC(=O)O (centres undefined),-18.1% (inactive),
COc1cc2nc(N3CCCC3)nc(NCCCCCN3CCCC3)c2cc1OC,,25.1 µM (active)
CC(C)CCC[C@@H](C)[C@H]1CC[C@H]2[C@@H]3CC(=O)[C@H]4C[C@@H](O)CC[C@]4(C)[C@H]3CC[C@]12C,4.96% (inactive),
CC(=O)OC1C(=O)C2(C)C(O)CC3OCC3(OC(C)=O)C2C(OC(=O)c2ccccc2)C2(O)CC(OC(=O)C(O)C(NC(=O)c3ccccc3)c3ccccc3)C(C)=C1C2(C)C (centres undefined),-17% (inactive),
CN1CCC(Nc2nc(Nc3ccc(Oc4ccccc4)cc3)c3c(=O)[nH]cc(Br)c3n2)CC1,-12.2% (inactive),
Cc1ccc(C(=O)Nc2noc3ccccc23)cc1,,11.2 µM (active)
O=S(=O)(NCC1CC1)c1ccc(Nc2nccc(N3CCCc4cc(O)ccc43)n2)cc1,-17.1% (inactive),
CCC1C(=O)OC23C=C[C@@H]4C(C(=O)O)=CO[C@H](O[C@@H]12)[C@@H]43 (some centres undefined),12.3% (inactive),

# Tested on: PA-1
# Assay: as above
# Conditions: Gynecologic cancer cell panel viability, ATPlite luminescence, 48 h; series mostly up to 57.5 µM; activity change, negative = cytotoxicity: at the top concentration
# How it was run: as §1
SMILES,"activity change, negative = cytotoxicity",Potency
O=C(O)c1cc2cccc([N+](=O)[O-])c2[nH]1,-3.63% (inactive),
COc1cc(C(=O)NC2CCN(C)CC2)c(F)cc1Nc1ncc2c(n1)N(C1CCCC1)CC(F)(F)C(=O)N2C,,0.158 µM (active)
CC(C)c1cc(CNc2nc(Nc3cc(C4CC4)[nH]n3)cc(N3CCN(C)CC3)n2)on1,,0.398 µM (active)
CC(C)c1cc(C(=O)N2CC[C@H](NC(=O)C3CC3)C2)n[nH]1,-12.8% (inactive),
CN1c2ccccc2C(=O)N2CCC3c4ccccc4NC3C21 (centres undefined),,4.47 µM (active)
CC1=C(C(=O)O[C@@H]2O[C@H](COC3OCC(O)C(O)C3O)[C@@H](O)[C@H](O)[C@H]2O)C(C)(C)CCC1 (some centres undefined),-26.2% [at 25.3 µM] (inactive),
Cc1nc(Nc2n[nH]c3c2CN(C(=O)NC(CN(C)C)c2ccccc2)C3(C)C)c2sccc2n1 (centres undefined),,0.316 µM (active)
Cc1onc(C(=O)N2CCN(C(c3ccc(Cl)cc3)c3ccc(Cl)cc3)CC2)c1[N+](=O)[O-],,8.91 µM (active)
Nc1ccc(/C=C/C(=O)NCc2cc3cc(-c4ccc(C(=O)N5CCC(F)(F)CC5)cc4)cc(-c4ccc(F)cc4)c3o2)cn1,,1.41 µM (active)
COc1ncc(Nc2ncc([C@@H](C)N3CCN(S(C)(=O)=O)CC3)cc2-c2nc(C)nc(N)n2)cc1F,-12.1% (inactive),
CCCCNc1ncc2c(-c3ccc(CN4CCN(C)CC4)cc3)cn(C3CCC(O)CC3)c2n1 (centres undefined),,6.31 µM (active)
COc1ccc(F)cc1-c1cc(NC(=O)[C@@H]2CCCNC2)ncc1Cl,,0.355 µM (active)
O=S(=O)(c1ccccc1)c1cnc2c(N3CCNCC3)cccc2c1,24.6% (inactive),
CC[C@]1(O)CC2CN(CCc3c([nH]c4ccccc34)[C@@](C(=O)OC)(c3cc4c(cc3OC)N(C=O)[C@H]3[C@@](O)(C(=O)OC)[C@H](OC(C)=O)[C@]5(CC)C=CCN6CC[C@]43[C@@H]65)C2)C1 (some centres undefined),,0.126 µM (active)
C[C@@H]1COCCN1c1cc(C2(S(C)(=O)=O)CC2)nc(-c2cccc3[nH]ccc23)n1,,11.2 µM (active)
O=C1N=C(N2CCOCC2)CN1c1ccc(Cl)cc1,5.44% (inactive),
CC(C)c1c2cc(-c3ccnc(NC4CCC(NC5CCOCC5)CC4)n3)ccc2nn1C (centres undefined),,0.355 µM (active)
CC1=C(C(=O)OCc2ccccc2)C(c2ccc(-c3ccccc3)cc2)NC(=O)N1CCCCCC(=O)O (centres undefined),3.3% (inactive),
COc1cc2nc(N3CCCC3)nc(NCCCCCN3CCCC3)c2cc1OC,,6.31 µM (active)
CC(C)CCC[C@@H](C)[C@H]1CC[C@H]2[C@@H]3CC(=O)[C@H]4C[C@@H](O)CC[C@]4(C)[C@H]3CC[C@]12C,1.52% (inactive),
O=S(=O)(NCC1CC1)c1ccc(Nc2nccc(N3CCCc4cc(O)ccc43)n2)cc1,,10 µM (active)
CCC1C(=O)OC23C=C[C@@H]4C(C(=O)O)=CO[C@H](O[C@@H]12)[C@@H]43 (some centres undefined),6.11% (inactive),
